Test results as given in PubChem BioAssay AID1159580 (chemical genetic matrix, 2015).
Values joined by “and” are separate entries in the source; they are usually repeats but may differ in a detail not shown here. Identical values can stand only once. Out of some 5,500 compounds screened, about 2,000 (36%) were called active. Another 18% or so got no clear call; they are omitted. Rule as the data show it: active = normalized growth mostly below about 0.91 (no sharp cut-off); inconclusive = no clear call, values can overlap the other calls; inactive = mostly above about 0.92. The list shows a part of the results.

Experiment: chemical genetic growth profiling, strain panel (AID 1159580);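 also: tested at 20 µM; growth read once vehicle control cultures reached saturation at 30 °C; 1 = growth at the plate median or of vehicle wells; lower values mean less growth of the strain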
Settings: S. cerevisiae deletion strains, growth OD

Measured: normalized growth

COc1cc2c(cc1O)CCNC2C (stereo not drawn)
inactive: locus YAL021C, strain ccr4, stronger effect = lower value 1.01 | locus YAL026C, strain drs2, stronger effect = lower value 1 | locus YAL030W, strain snc1, stronger effect = lower value 0.993 | locus YBL061C, strain skt5, stronger effect = lower value 1 | locus YBR009C, strain hhf1, stronger effect = lower value 1 | locus YBR021W, strain FUR4, stronger effect = lower value 1.01 | locus YBR023C, strain chs3, stronger effect = lower value 0.999 | locus YBR171W, strain sec66, stronger effect = lower value 0.982 | locus YBR229C, strain ROT2, stronger effect = lower value 0.993 | locus YBR231C, strain swc5, stronger effect = lower value 0.984 | locus YBR279W, strain paf1, stronger effect = lower value 0.996 | locus YCL011C, strain gbp2, stronger effect = lower value 0.992 | locus YCL016C, strain dcc1, stronger effect = lower value 1.01 | locus YCL029C, strain bik1, stronger effect = lower value 0.968 | locus YCL061C, strain MRC1, stronger effect = lower value 0.989 | locus YCL069W, strain vba3, stronger effect = lower value 0.996 | locus YCR088W, strain abp1, stronger effect = lower value 0.975 | locus YDL005C, strain med2, stronger effect = lower value 0.978 | locus YDL035C, strain GPR1, stronger effect = lower value 1.03 | locus YDL040C, strain nat1, stronger effect = lower value 0.991 | locus YDL074C, strain BRE1, stronger effect = lower value 1 | locus YDL101C, strain DUN1, stronger effect = lower value 0.989 | locus YDL134C, strain PPH21, stronger effect = lower value 1 | locus YDL185W, strain tfp1, stronger effect = lower value 0.981 | locus YDL192W, strain arf1, stronger effect = lower value 0.976 | locus YDR001C, strain nth1, stronger effect = lower value 0.999 | locus YDR069C, strain doa4, stronger effect = lower value 0.975 | locus YDR101C, strain arx1, stronger effect = lower value 0.963 | locus YDR137W, strain rgp1, stronger effect = lower value 0.99 | locus YDR150W, strain NUM1, stronger effect = lower value 0.996 | locus YDR159W, strain sac3, stronger effect = lower value 1.01 | locus YDR162C, strain NBP2, stronger effect = lower value 1.01 | locus YDR195W, strain ref2 0.94 | locus YDR297W, strain sur2, stronger effect = lower value 0.993 | locus YDR318W, strain mcm21, stronger effect = lower value 0.982 | locus YDR334W, strain swr1, stronger effect = lower value 0.99 | locus YDR335W, strain msn5, stronger effect = lower value 0.983 | locus YDR388W, stronger effect = lower value 0.98 | locus YDR392W, strain spt3, stronger effect = lower value 1.03 | locus YDR502C, strain sam2, stronger effect = lower value 0.982 | locus YEL003W, strain gim4, stronger effect = lower value 0.999 | locus YEL037C, strain rad23, stronger effect = lower value 1 | locus YEL061C, strain CIN8 (second series), stronger effect = lower value 0.99 | locus YEL061C, strain CIN8, stronger effect = lower value 0.996 | locus YER015W, strain faa2, stronger effect = lower value 0.995 | locus YER016W, strain bim1, stronger effect = lower value 1.01 | locus YER110C, stronger effect = lower value 0.965 | locus YER111C, strain swi4, stronger effect = lower value 0.975 | locus YER155C, strain BEM2 (second series), stronger effect = lower value 0.94 | locus YER155C, strain BEM2, stronger effect = lower value 0.98 | locus YER167W, strain BCK2, stronger effect = lower value 1.01 | locus YFR010W, strain ubp6, stronger effect = lower value 0.978 | locus YGL078C, strain dbp3, stronger effect = lower value 0.984 | locus YGL086W, strain mad1, stronger effect = lower value 0.968 | locus YGL167C, strain pmr1, stronger effect = lower value 0.993 | locus YGL173C, strain kem1, stronger effect = lower value 1 | locus YGL227W, strain vid30, stronger effect = lower value 0.993 | locus YGL240W, strain doc1, stronger effect = lower value 0.971 | locus YGL248W, strain PDE1, stronger effect = lower value 0.988 | locus YGL253W, strain hxk2, stronger effect = lower value 1 | locus YGR135W, strain pre9, stronger effect = lower value 0.977 | locus YGR252W, strain gcn5, stronger effect = lower value 0.983 | locus YHR013C, strain ard1, stronger effect = lower value 0.99 | locus YHR027C, strain rpn1, stronger effect = lower value 1 | locus YHR030C, strain SLT2, stronger effect = lower value 0.993 and 1.05 | locus YHR079C, strain IRE1 (second series), stronger effect = lower value 0.979 | locus YHR079C, strain IRE1, stronger effect = lower value 1.05 | locus YHR094C, strain hxt1, stronger effect = lower value 0.971 | locus YHR129C, strain ARP1, stronger effect = lower value 0.992 | locus YHR142W, strain chs7, stronger effect = lower value 1.01 | locus YHR200W, strain rpn10, stronger effect = lower value 1 | locus YIL066C, strain RNR3, stronger effect = lower value 1.01 | locus YIL073C, strain SPO22, stronger effect = lower value 0.963 | locus YIL125W, strain kgd1, stronger effect = lower value 0.981 | locus YIR030C, strain dcg1, stronger effect = lower value 0.978 | locus YJL092W, strain hpr5, stronger effect = lower value 0.991 | locus YJL095W, strain BCK1 (second series), stronger effect = lower value 0.978 | locus YJL095W, strain BCK1, stronger effect = lower value 0.984 and 1.01 | locus YJL115W, strain asf1, stronger effect = lower value 0.988 | locus YJL129C, strain trk1, stronger effect = lower value 0.99 | locus YJL134W, strain LCB3, stronger effect = lower value 0.995 | locus YJL154C, strain vps35, stronger effect = lower value 0.994 | locus YJL164C, strain tpk1, stronger effect = lower value 1 | locus YJL166W, strain qcr8, stronger effect = lower value 0.987 | locus YJL168C, strain set2, stronger effect = lower value 0.973 | locus YJL187C, strain SWE1 (second series), stronger effect = lower value 0.992 | locus YJR043C, strain POL32, stronger effect = lower value 1.05 | locus YJR066W, strain TOR1, stronger effect = lower value 0.982 | locus YKL009W, strain mrt4, stronger effect = lower value 0.961 | locus YKL068W, stronger effect = lower value 0.987 | locus YKL085W, strain MDH1 (second series), stronger effect = lower value 0.982 | locus YKL085W, strain MDH1, stronger effect = lower value 0.982 | locus YKL160W, strain elf1, stronger effect = lower value 0.994 | locus YKR001C, strain vps1, stronger effect = lower value 0.958 | locus YKR026C, strain gcn3, stronger effect = lower value 0.989 | locus YKR091W, strain srl3, stronger effect = lower value 0.991 | locus YLL001W, strain dnm1, stronger effect = lower value 0.982 | locus YLL026W, stronger effect = lower value 0.987 | locus YLL041C, strain sdh2, stronger effect = lower value 0.992 | locus YLR027C, strain aat2, stronger effect = lower value 0.98 | locus YLR039C, strain RIC1, stronger effect = lower value 1.02 | locus YLR058C, strain SHM2, stronger effect = lower value 0.995 | locus YLR102C, strain apc9, stronger effect = lower value 0.974 | locus YLR113W, strain HOG1, stronger effect = lower value 0.977 | locus YLR221C, strain rsa3, stronger effect = lower value 0.996 | locus YLR258W, strain gsy2, stronger effect = lower value 0.998 | locus YLR262C, strain YPT6 (second series), stronger effect = lower value 0.994 | locus YLR262C, strain YPT6, stronger effect = lower value 1.05 | locus YLR268W, strain sec22, stronger effect = lower value 0.965 | locus YLR320W, strain mms22, stronger effect = lower value 0.994 | locus YLR330W, strain CHS5, stronger effect = lower value 1 | locus YLR342W, strain FKS1 (second series), stronger effect = lower value 1.03 | locus YLR342W, strain FKS1, stronger effect = lower value 0.987 | locus YLR357W, strain rsc2, stronger effect = lower value 0.979 | locus YLR370C, strain arc18, stronger effect = lower value 0.988 | locus YLR371W, strain rom2, stronger effect = lower value 0.967 | locus YLR384C, strain iki3, stronger effect = lower value 0.985 | locus YLR418C, strain cdc73, stronger effect = lower value 0.973 | locus YML016C, strain PPZ1, stronger effect = lower value 0.991 | locus YML032C, strain rad52, stronger effect = lower value 0.99 | locus YML120C, strain ndi1, stronger effect = lower value 0.991 | locus YML124C, strain tub3, stronger effect = lower value 0.984 | locus YMR058W, strain fet3, stronger effect = lower value 0.991 | locus YMR078C, strain ctf18, stronger effect = lower value 0.977 | locus YMR125W, strain sto1, stronger effect = lower value 1 | locus YMR129W, stronger effect = lower value 0.996 | locus YMR205C, strain PFK2, stronger effect = lower value 0.991 | locus YMR223W, strain ubp8, stronger effect = lower value 0.985 | locus YMR231W, strain pep5, stronger effect = lower value 0.984 | locus YMR307W, strain GAS1, stronger effect = lower value 1.08 | locus YNL067W, strain RPL9B, stronger effect = lower value 0.988 | locus YNL071W, strain lat1, stronger effect = lower value 0.988 | locus YNL128W, strain TEP1, stronger effect = lower value 0.992 | locus YNL153C, strain GIM3, stronger effect = lower value 0.988 | locus YNL183C, strain NPR1, stronger effect = lower value 0.974 | locus YNL209W, strain ssb2, stronger effect = lower value 0.997 | locus YNL233W, strain BNI4, stronger effect = lower value 0.982 | locus YNL248C, strain rpa49, stronger effect = lower value 0.997 | locus YNL250W, strain rad50, stronger effect = lower value 0.99 | locus YNL271C, strain bni1, stronger effect = lower value 0.975 | locus YNL298W, strain CLA4, stronger effect = lower value 0.989 | locus YNL307C, strain MCK1, stronger effect = lower value 0.969 | locus YNL322C, strain KRE1 (second series), stronger effect = lower value 0.98 | locus YNR049C, strain mso1, stronger effect = lower value 0.987 | locus YNR052C, strain pop2, stronger effect = lower value 0.973 | locus YOL012C, strain htz1 0.945 | locus YOL147C, strain pex11, stronger effect = lower value 0.979 | locus YOR001W, strain rrp6, stronger effect = lower value 0.958 | locus YOR061W, strain CKA2, stronger effect = lower value 0.997 | locus YOR069W, strain VPS5, stronger effect = lower value 0.987 | locus YOR070C, strain gyp1, stronger effect = lower value 0.999 | locus YOR080W, strain dia2, stronger effect = lower value 0.987 | locus YOR083W, strain WHI5, stronger effect = lower value 0.988 | locus YOR106W, strain vam3, stronger effect = lower value 0.989 | locus YOR136W, strain idh2, stronger effect = lower value 0.964 | locus YOR144C, strain elg1, stronger effect = lower value 0.983 | locus YOR184W, strain ser1, stronger effect = lower value 0.988 | locus YOR231W, strain MKK1, stronger effect = lower value 1 | locus YOR265W, strain rbl2, stronger effect = lower value 0.984 | locus YOR270C, strain vph1, stronger effect = lower value 1.02 | locus YOR290C, strain snf2, stronger effect = lower value 0.999 | locus YOR316C, strain cot1, stronger effect = lower value 0.981 | locus YPL051W, strain arl3, stronger effect = lower value 0.985 | locus YPL055C, strain LGE1, stronger effect = lower value 1 | locus YPL078C, strain atp4, stronger effect = lower value 0.989 | locus YPL106C, strain sse1, stronger effect = lower value 0.991 | locus YPL240C, strain hsp82, stronger effect = lower value 1 | locus YPL256C, strain CLN2, stronger effect = lower value 1.06 | locus YPR119W, strain clb2, stronger effect = lower value 0.978 | locus YPR141C, strain kar3, stronger effect = lower value 0.968 | locus YPR163C, strain tif3, stronger effect = lower value 0.979 | locus YPR167C, strain met16, stronger effect = lower value 0.974 | strain wtn01, stronger effect = lower value 0.952
